# Reference: the supplement of paper PMC11732987, “Enantioselective OTUD7B fragment discovery through chemoproteomics screening and high-throughput optimisation” (Communications Chemistry, 2025)
# Values without a mark were called inactive.
# Key:
# Test in all cases: log2 ratio of Biotin-Ahx-Ub-VS probe labelling (fragment/DMSO); higher = less target engagement (more negative = stronger competition), active = hit call of the paper (q ≤ 0.05, log2 ratio ≤ -1)
# Details in all cases: compound concentration: 200 uM; treatment time: 3 h
# [1] = target: T1, OTUD6B (UniProt Q8N6M0)
# T1 sequence (whole entry): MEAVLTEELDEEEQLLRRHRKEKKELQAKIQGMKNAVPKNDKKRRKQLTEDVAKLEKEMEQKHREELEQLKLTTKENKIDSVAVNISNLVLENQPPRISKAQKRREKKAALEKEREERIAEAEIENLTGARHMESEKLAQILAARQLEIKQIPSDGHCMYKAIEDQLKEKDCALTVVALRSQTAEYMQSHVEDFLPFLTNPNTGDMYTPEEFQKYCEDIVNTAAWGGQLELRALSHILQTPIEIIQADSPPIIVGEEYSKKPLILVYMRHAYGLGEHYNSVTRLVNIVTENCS
# Method in brief: (§1)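 HEK293T lysate (495 µg per sample, in Tris/CHAPS/IGEPAL buffer with protease inhibitors) was treated in triplicate with fragment at 200 µM or with DMSO for 3 h. It was then treated with Biotin-Ahx-Ub-VS (0.5 µM final) for 1 h. Labelled DUBs were NeutrAvidin-enriched, digested with LysC and trypsin, and run by diaPASEF LC-MS/MS. Spectronaut label-free quantities were global-median-normalised. Values are average log2 ratios fragment/DMSO by unpaired t-test, using proteins with ≥2 unique peptides.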
# [2] = target: T2, OTUD7B (UniProt Q6GQQ9)
# T2 sequence (whole entry): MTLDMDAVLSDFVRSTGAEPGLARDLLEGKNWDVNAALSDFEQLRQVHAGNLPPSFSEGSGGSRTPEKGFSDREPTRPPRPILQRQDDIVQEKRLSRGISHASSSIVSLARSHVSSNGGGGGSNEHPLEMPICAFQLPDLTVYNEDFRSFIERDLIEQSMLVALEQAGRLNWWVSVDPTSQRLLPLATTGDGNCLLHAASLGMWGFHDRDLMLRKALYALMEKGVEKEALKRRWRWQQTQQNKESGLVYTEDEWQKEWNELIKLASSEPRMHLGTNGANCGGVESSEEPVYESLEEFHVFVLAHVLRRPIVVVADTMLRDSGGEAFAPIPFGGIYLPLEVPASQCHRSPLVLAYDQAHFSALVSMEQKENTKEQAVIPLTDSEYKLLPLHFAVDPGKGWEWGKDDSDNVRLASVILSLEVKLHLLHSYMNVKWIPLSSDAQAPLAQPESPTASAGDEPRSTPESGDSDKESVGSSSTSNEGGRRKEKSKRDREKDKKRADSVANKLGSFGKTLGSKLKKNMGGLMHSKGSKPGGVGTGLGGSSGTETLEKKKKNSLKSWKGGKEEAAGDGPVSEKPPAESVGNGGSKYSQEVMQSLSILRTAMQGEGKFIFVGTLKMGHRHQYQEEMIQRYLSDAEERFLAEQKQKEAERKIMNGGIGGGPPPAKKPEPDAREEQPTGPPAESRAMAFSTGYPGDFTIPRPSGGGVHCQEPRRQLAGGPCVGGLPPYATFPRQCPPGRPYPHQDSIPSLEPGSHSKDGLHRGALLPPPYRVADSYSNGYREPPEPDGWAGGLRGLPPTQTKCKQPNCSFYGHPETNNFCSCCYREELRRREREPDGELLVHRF
# Method in brief: as §1
# [3] = target: PRPF8 (UniProt Q6P2Q9)
# Method in brief: as §1
# [4] = target: T3, PSMD7 (UniProt P51665)
# T3 sequence (whole entry): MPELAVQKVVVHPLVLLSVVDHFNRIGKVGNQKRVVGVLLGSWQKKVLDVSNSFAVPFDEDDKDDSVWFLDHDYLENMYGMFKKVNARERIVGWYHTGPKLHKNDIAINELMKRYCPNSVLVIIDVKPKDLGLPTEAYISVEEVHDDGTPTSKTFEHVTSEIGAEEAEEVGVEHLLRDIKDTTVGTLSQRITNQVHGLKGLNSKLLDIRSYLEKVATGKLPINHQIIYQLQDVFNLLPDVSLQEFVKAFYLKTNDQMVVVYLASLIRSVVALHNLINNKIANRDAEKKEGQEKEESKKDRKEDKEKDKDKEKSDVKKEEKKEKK
# Method in brief: as §1
# [5] = target: UCHL1 (UniProt P09936)
# Sequence of UCHL1 (P09936 whole entry, looked up): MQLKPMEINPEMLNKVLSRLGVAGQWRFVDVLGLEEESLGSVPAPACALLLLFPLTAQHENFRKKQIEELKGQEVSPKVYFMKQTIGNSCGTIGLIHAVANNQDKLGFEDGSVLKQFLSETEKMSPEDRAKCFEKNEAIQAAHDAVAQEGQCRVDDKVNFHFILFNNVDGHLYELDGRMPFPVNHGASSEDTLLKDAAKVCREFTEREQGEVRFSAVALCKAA
# Method in brief: as §1
# [6] = target: T4, UCHL3 (UniProt P15374)
# T4 sequence (whole entry): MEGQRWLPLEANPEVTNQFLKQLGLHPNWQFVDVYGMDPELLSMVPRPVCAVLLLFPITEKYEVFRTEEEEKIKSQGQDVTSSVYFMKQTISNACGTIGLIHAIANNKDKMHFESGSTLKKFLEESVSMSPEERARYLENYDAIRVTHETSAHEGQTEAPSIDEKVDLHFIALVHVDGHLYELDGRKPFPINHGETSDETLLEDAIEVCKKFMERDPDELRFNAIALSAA
# Method in brief: as §1
# [7] = target: T5, UCHL5 (UniProt Q9Y5K5)
# T5 sequence (whole entry): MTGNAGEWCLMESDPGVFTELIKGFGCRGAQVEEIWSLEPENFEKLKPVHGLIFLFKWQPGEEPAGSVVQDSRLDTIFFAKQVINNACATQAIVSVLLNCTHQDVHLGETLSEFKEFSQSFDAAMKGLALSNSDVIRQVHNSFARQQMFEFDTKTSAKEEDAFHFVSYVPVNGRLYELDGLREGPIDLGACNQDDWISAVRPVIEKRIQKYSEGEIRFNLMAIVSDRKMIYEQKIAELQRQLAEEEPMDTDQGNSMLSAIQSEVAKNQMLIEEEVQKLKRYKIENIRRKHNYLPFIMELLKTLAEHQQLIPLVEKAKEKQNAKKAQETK
# Method in brief: as §1
# [8] = target: USP10 (UniProt Q14694)
# Sequence of USP10 (Q14694 whole entry): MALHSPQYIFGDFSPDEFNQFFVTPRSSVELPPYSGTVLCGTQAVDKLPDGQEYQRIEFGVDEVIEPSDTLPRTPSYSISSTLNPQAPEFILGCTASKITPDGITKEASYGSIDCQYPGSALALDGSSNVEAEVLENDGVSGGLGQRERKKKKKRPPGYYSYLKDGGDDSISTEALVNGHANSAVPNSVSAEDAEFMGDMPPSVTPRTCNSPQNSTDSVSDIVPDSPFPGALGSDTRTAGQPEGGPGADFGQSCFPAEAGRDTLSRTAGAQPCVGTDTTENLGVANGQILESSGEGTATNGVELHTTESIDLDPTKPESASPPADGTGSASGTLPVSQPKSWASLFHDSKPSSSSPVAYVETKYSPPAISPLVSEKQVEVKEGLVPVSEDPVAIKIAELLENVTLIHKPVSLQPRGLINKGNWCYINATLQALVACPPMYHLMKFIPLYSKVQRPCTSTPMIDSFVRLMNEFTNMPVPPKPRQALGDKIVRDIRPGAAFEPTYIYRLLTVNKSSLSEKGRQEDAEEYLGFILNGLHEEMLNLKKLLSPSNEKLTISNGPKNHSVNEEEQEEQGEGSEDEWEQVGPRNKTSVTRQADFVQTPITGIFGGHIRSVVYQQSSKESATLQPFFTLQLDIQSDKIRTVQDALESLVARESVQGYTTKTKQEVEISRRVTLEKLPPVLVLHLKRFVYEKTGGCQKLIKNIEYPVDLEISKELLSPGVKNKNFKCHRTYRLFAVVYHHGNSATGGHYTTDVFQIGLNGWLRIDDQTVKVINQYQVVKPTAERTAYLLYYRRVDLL
# Method in brief: as §1
# [9] = target: T6, USP15 (UniProt Q9Y4E8)
# T6 sequence (whole entry): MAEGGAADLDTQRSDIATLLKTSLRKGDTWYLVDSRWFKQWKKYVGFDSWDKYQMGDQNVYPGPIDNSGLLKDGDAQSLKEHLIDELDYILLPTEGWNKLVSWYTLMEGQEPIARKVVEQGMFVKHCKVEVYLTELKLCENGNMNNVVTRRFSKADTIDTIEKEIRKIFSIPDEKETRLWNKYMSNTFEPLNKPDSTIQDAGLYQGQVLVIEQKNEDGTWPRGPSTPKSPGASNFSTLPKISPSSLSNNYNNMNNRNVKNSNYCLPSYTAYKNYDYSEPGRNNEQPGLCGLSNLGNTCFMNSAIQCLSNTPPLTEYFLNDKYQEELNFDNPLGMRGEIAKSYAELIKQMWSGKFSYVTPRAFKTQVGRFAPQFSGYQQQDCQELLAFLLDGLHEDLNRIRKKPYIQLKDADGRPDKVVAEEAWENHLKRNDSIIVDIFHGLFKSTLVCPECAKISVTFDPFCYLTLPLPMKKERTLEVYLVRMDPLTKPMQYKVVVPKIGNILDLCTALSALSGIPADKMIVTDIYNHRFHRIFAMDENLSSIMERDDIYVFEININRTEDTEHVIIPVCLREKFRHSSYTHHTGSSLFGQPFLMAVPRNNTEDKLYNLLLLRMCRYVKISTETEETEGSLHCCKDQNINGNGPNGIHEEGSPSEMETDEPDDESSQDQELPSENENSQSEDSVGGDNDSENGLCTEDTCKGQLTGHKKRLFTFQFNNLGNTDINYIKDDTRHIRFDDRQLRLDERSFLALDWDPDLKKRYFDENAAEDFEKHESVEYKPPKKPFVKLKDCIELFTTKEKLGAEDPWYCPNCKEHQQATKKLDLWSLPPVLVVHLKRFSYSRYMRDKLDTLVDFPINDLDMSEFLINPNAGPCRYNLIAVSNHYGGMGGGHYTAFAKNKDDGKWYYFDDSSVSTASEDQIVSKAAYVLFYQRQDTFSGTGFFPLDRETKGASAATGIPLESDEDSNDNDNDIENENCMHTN
# Method in brief: as §1
# [10] = target: USP16 (UniProt Q9Y5T5)
# Sequence of USP16 (Q9Y5T5 whole entry, looked up): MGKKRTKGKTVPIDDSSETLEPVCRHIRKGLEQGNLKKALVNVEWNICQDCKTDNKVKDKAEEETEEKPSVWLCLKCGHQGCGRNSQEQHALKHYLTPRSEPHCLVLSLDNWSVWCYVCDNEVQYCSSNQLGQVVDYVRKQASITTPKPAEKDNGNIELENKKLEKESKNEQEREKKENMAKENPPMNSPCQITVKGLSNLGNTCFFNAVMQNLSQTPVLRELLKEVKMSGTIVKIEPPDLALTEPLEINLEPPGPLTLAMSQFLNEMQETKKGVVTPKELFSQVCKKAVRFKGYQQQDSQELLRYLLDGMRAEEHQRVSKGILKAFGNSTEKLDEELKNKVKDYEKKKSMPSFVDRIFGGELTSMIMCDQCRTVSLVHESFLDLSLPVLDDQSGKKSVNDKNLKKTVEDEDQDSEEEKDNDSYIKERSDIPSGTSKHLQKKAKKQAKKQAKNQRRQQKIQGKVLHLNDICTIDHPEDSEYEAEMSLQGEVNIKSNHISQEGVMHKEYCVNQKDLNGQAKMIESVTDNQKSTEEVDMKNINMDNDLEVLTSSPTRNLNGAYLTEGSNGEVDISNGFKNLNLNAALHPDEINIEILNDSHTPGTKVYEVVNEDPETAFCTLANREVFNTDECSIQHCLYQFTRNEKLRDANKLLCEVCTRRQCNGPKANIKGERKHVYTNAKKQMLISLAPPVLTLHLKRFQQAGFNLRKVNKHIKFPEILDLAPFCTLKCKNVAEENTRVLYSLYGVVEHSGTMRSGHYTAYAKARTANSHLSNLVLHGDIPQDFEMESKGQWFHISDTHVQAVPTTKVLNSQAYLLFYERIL
# Method in brief: as §1
smiles,measurement,setting,value
O=C(CCl)NC1CCC(C(F)(F)F)CC1 (stereo not given),log2 ratio of Biotin-Ahx-Ub-VS probe labelling,[1],-0.153
same,log2 ratio of Biotin-Ahx-Ub-VS probe labelling,[2],-0.576
same,log2 ratio of Biotin-Ahx-Ub-VS probe labelling,[3],0.103
same,log2 ratio of Biotin-Ahx-Ub-VS probe labelling,[4],-0.258
same,log2 ratio of Biotin-Ahx-Ub-VS probe labelling,[5],-1.31 (active)
same,log2 ratio of Biotin-Ahx-Ub-VS probe labelling,[6],0.327
same,log2 ratio of Biotin-Ahx-Ub-VS probe labelling,[7],-0.0657
same,log2 ratio of Biotin-Ahx-Ub-VS probe labelling,[8],-0.141
same,log2 ratio of Biotin-Ahx-Ub-VS probe labelling,[9],-0.158
same,log2 ratio of Biotin-Ahx-Ub-VS probe labelling,[10],-0.000805
